By inhibition is commonly meant the relative decrease from the control value, in per cent.

SMILES strings stand for the structures. In all, about 65,000 compounds went through this assay and about 100 (0.15%) were called active.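 Rule for the calls: active = inhibition above about 50% (limit read from the data); inconclusive = inhibition over screen mean plus 3 SD, below that limit; inactive = the rest.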 This excerpt belongs to a sample that is enriched for actives.

For this test, the target named is Dual specificity protein phosphatase 1 (Homo sapiens) (UniProt P28562). The experiment in a line: blockers of human DUSP1 activity – biochemical, in vitro, primary screen (AID 374).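 Note: 0% = DMSO max control wells and 100% = wells with enzyme stopped by NaOH.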 The conditions noted are these: recombinant MKP-1, OMFP hydrolysis fluorescence; active compounds read high;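 compounds tested at a single concentration somewhere between 10 and 100 µM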.
Dual specificity protein phosphatase 1 (Homo sapiens), sequence (P28562 whole entry, looked up): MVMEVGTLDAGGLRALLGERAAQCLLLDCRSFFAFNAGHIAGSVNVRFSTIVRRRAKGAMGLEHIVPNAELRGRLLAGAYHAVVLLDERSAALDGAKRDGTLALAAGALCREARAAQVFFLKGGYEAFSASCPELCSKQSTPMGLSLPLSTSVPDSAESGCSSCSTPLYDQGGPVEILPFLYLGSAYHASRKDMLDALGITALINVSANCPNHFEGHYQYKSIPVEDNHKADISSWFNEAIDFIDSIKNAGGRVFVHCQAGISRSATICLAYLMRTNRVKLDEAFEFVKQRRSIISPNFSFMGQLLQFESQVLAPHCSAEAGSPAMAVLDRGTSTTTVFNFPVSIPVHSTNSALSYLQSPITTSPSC
Consider `Cc1ccc(-c2noc(CSc3nnnn3-c3ccccc3)n2)cc1`, for which the inhibition was 0.15% (inactive).

As for `CC1(C)CC(=O)C=C(NCCCN2CCCC2=O)C1`, the inhibition is -21.7% (inactive).

`O=C(O)CSCNC(=O)CC12CC3CC(CC(C3)C1)C2`: the inhibition was -17.4% (inactive). Take `C=CCn1c(COc2ccccc2F)nnc1SCC(=O)N1CC(=O)Nc2ccccc21`: the inhibition was 2.2% (inactive). As for `CCC(C(=O)Nc1ncccn1)(C(F)(F)F)C(F)(F)F`, the figure is -11.8% (inactive). Then `COc1ccc(S(=O)(=O)N2CCCC2)c(C)c1C`, with 2.42% (inactive); and `CCOC(=O)C1C(=O)OC2(CCCC2)C1C(=O)OCC` (stereo unspecified), with 0.52% (inactive); and `CC1=NCCN1S(=O)(=O)c1ccc(Br)c(C)c1`, with -0.35% (inactive). As for `CCCCOC(=O)c1[nH]c(C)c(C(=O)OC)c1C`, the inhibition is -26.1% (inactive). As for `Cc1cc(C)c2c(c1)cc(C)c1nnc(SCC(=O)Nc3cc(C)on3)n12`, the figure is 8.08% (inactive).

Turning to `Cc1nc2ccccc2cc1O`, the inhibition was -1.94% (inactive). Regarding `CCc1ccccc1NC(=O)CSc1nnc([C@@H](NC(=O)OC(C)(C)C)C(C)CC)o1` (stereo partly specified), the inhibition was 27.6% (inactive). As for `Cc1ccc(-n2nc3c(c2NC(=O)c2ccc4c(c2)OCO4)CSC3)c(C)c1`, the figure is 28.8% (inactive); as for `CC(C)(C)n1nc2c(c1NC(=O)c1ccc(S(=O)(=O)N3CCCC3)cc1)CS(=O)C2` (stereo unspecified), 1.54% (inactive). Then `CCOc1cc(/C=N/n2cnnc2)c(Br)cc1O`, with -7.39% (inactive); and `CSC1=N/C(=C\C=C\c2cccs2)C(=O)S1`, with -1.19% (inactive). Then `CCCCCCn1c(CN2CCCCC2)nc2c1c(=O)n(C)c(=O)n2C`, with 3.15% (inactive); and `CC(=O)Nc1ccc(S(=O)(=O)Nc2nc3n(n2)C(c2ccccc2)CC(=O)N3)cc1` (stereo unspecified), with -6% (inactive); and `COc1ccc(S(=O)(=O)Nc2ccc(S(=O)(=O)N3CCCCC3)cc2)cc1OC`, with -11.3% (inactive).

Consider `CCC(=O)c1cc2c(cc1NC(=O)c1cccs1)OCCO2`, for which the inhibition is 1.58% (inactive).

Take `Cc1nc2sc(C(c3ccco3)N3CCC4(CC3)OCCO4)c(O)n2n1` (stereo unspecified): the inhibition was 4.37% (inactive). Then `O=S1(=O)CC(NCc2ccccc2)C(Nc2ccc(Cl)cc2)C1` (stereo unspecified), with -10.7% (inactive); and `Cn1c(CNC(=O)C(C)(C)C)nc2ccccc21`, with 4.69% (inactive).

For the molecule `CC(C)COC(=O)c1ccc(NC(=O)C2C3C=CC(C3)C2C(=O)O)cc1` (stereo unspecified), the inhibition is 23.6% (inactive). With `CCCC(=O)Nc1c(O)c2ccccc2[nH]c1=O`, the inhibition is 24% (inactive). Consider `O=C(NCc1ccco1)c1cc(-c2cccnc2)nc2ccc(Cl)cc12`, for which the inhibition was 18.9% (inactive).

Take `CCOC(=O)C1=C(CC)Nc2ccccc2N=C1NC(=O)c1cccc(S(=O)(=O)N2CCCC2)c1`: the inhibition was 17.2% (inactive). As to `CCOC(=O)CN1C(=O)C(O)(CC(=O)c2ccccn2)c2ccccc21` (stereo unspecified), the inhibition is -1.14% (inactive). Then `Cc1c(C)c2cc3c4c(oc3c(C)c2oc1=O)CCCC4`, with 10% (inactive); and `O=C(NC(=O)c1ccc(Cl)c(Cl)c1)OC1CCS(=O)(=O)C1` (stereo unspecified), with 0.18% (inactive); and `COc1cccc(N2CCN(C3CC(=O)N(c4ccc(Cl)cc4)C3=O)CC2)c1` (stereo unspecified), with 9.47% (inactive). As for `Fc1ccc(OCc2nn3c(Cn4nnc5ccccc54)nnc3s2)cc1`, the figure is 17.2% (inactive); as for `CCC1CCCCN1CCCNC(=O)Cn1nc(-c2ccccc2)ccc1=O` (stereo unspecified), 0.39% (inactive); as for `CCOCCCNC(=O)c1c[nH]c2cc(C)ccc2c1=O`, 7.4% (inactive). Then `Cn1c(SCC(=O)Nc2cccc(O)c2)nnc1-c1ccc(S(=O)(=O)N2CCOCC2)cc1`, with -24.3% (inactive); and `Cc1ccnc(N2CCN(C(=O)CSc3nc4ccccc4nc3N3CCCCC3)CC2)c1`, with 6.59% (inactive); and `CC/C(=N\O)C(C)(C)/[N+]([O-])=C/c1ccc(Br)cc1`, with 4.53% (inactive). Take `COc1ccc(-c2nnc(SCC(=O)c3ccco3)n2-c2ccccc2)cc1`: the inhibition was 1.42% (inactive).

For `CCN(CC)P(=O)(C(NC(=O)OC)C(F)(F)C(F)(F)C(F)(F)C(F)F)N(CC)CC` (stereo unspecified), the inhibition was 32.7% (inactive).

As to `Cc1nc2nc3c(cn2n1)C(=O)CC(c1ccccc1)C3` (stereo unspecified), the inhibition was -8.11% (inactive). Then `CCCCNC(=O)CSc1nnc(-c2ccco2)n1C`, with 93.8% (active); and `Cc1cccc(N2CCN(C(c3ccccc3)c3nnnn3CC3CCCO3)CC2)c1C` (stereo unspecified), with 20.8% (inactive).

As for `Cc1nn(CC(=O)Nc2ccc3c(c2)nc(CN2CCCCC2)n3C)c(=O)c2ccccc12`, the inhibition is 21.5% (inactive). On to `COc1ccccc1Nc1nc(N)nc(CN(C)C2CCCCC2)n1`, for which the inhibition is -2.91% (inactive).

Turning to `CC(=NC1CCN(Cc2ccccc2)CC1)c1c(O)[nH]c(=O)[nH]c1=O`, the inhibition was -4.49% (inactive). As to `CCN(CCCNC(=O)C1CCN(S(=O)(=O)c2cnc[nH]2)CC1)c1ccccc1`, the inhibition was -3.93% (inactive).

Take `COc1ccc(NC(=O)C2CCCN(S(=O)(=O)c3cccc4cccnc34)C2)cc1OC` (stereo unspecified): the inhibition is 6.18% (inactive). As for `Cn1c(SCc2c(F)cccc2Cl)nnc1-c1cnccn1`, the figure is 4.26% (inactive); as for `CCN(CC(=O)NC(C)C)C(=O)CCNC(=O)c1ccc(Cl)cc1`, 24.3% (inactive); as for `COc1ccc(C(=O)N(Cc2ccc(N(C)C)cc2)C2CCS(=O)(=O)C2)cc1` (stereo unspecified), 0.01% (inactive). As for `CNC(=O)C1CC(=O)N(Cc2ccc3c(c2)OCO3)C(=Nc2ccc(F)cc2)S1` (stereo unspecified), the figure is 4.87% (inactive); as for `COCCCNC(=O)CCc1nc2cccnc2n1Cc1ccc(OC)cc1`, 2.57% (inactive); as for `CCCCOc1ccc(C(=O)NCc2ccco2)cc1`, -0.67% (inactive).

In the case of `Cc1ccc(C(=O)Nc2ccccc2C(=O)NC2CCCCC2)cc1S(=O)(=O)N1CCOCC1`, the inhibition was 15.1% (inactive).

On to `Cc1cccc(N)c1SC1CCCCC1O` (stereo unspecified), for which the inhibition was -21.7% (inactive). Then `COCCCNC(=O)CSc1nc2ccc(N3CCOCC3)cc2c(=O)n1CCc1ccccc1`, with 25.1% (inactive). As for `Cc1ccc(Nc2nc(CSc3nnnn3-c3ccccc3)cc(=O)[nH]2)cc1`, the figure is 53.9% (active); as for `CCn1c(Cc2ccccc2)nnc1SCc1nc2ccccc2c(=O)[nH]1`, 7.32% (inactive); as for `COc1ccccc1C1/C(=C(/O)c2ccc(C)cc2)C(=O)C(=O)N1Cc1ccco1` (stereo unspecified), 22.9% (inactive).

`Cc1ccc2nc(NCCCNC(=O)c3cnccn3)c(C#N)cc2c1`: the inhibition is 16.8% (inactive).

Consider `CNC(=O)Nc1cc(C(C)(C)C)no1`, for which the inhibition is -18.9% (inactive).

Source of the values: PubChem BioAssay AID374 (University of Pittsburgh Molecular Library Screening Center, 2006).
